According to PubChem BioAssay AID504333 (National Center for Advancing Translational Sciences (NCATS), 2011):
Among all 360,000 compounds or so, about 16,000 (4.4%) were called active. Where a call stands in place of a potency, no number is given. Inconclusive results (about 9%) are left out. The call rests on the fitted dose curve; in most records, active means well fitted inhibition curve with a large enough effect; inconclusive means small, poorly fitted or top-dose-only effect; inactive means no such curve, though single readings can be large or run the other way. The sample as a whole holds a higher share of actives than the screen did.

Each molecule was assayed against Bromodomain adjacent to zinc finger domain protein 2B (Homo sapiens) (UniProt Q9UIF8) (assay: qHTS Assay for Inhibitors of BAZ2B). Conditions: AlphaScreen BAZ2B-H3K14Ac peptide displacement; series mostly up to 114 µM.
Procedure, shortened: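 AlphaScreen displacement: compounds (up to 110uM) incubated 30 min at room temperature with a preformed 50 nM BAZ2B/50 nM biotinylated H3K14Ac peptide complex in PBS pH 7.4 with Tween-20. Donor and acceptor beads at 10 ug/mL final added, 20 min light-protected before reading.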
Further: nearly all actives have a fitted effect of over 60% in size.
Potency means the concentration at half of the fitted maximal effect.

Sequence of Bromodomain adjacent to zinc finger domain protein 2B (Homo sapiens) (Q9UIF8 whole entry, looked up, the tested form may be a part): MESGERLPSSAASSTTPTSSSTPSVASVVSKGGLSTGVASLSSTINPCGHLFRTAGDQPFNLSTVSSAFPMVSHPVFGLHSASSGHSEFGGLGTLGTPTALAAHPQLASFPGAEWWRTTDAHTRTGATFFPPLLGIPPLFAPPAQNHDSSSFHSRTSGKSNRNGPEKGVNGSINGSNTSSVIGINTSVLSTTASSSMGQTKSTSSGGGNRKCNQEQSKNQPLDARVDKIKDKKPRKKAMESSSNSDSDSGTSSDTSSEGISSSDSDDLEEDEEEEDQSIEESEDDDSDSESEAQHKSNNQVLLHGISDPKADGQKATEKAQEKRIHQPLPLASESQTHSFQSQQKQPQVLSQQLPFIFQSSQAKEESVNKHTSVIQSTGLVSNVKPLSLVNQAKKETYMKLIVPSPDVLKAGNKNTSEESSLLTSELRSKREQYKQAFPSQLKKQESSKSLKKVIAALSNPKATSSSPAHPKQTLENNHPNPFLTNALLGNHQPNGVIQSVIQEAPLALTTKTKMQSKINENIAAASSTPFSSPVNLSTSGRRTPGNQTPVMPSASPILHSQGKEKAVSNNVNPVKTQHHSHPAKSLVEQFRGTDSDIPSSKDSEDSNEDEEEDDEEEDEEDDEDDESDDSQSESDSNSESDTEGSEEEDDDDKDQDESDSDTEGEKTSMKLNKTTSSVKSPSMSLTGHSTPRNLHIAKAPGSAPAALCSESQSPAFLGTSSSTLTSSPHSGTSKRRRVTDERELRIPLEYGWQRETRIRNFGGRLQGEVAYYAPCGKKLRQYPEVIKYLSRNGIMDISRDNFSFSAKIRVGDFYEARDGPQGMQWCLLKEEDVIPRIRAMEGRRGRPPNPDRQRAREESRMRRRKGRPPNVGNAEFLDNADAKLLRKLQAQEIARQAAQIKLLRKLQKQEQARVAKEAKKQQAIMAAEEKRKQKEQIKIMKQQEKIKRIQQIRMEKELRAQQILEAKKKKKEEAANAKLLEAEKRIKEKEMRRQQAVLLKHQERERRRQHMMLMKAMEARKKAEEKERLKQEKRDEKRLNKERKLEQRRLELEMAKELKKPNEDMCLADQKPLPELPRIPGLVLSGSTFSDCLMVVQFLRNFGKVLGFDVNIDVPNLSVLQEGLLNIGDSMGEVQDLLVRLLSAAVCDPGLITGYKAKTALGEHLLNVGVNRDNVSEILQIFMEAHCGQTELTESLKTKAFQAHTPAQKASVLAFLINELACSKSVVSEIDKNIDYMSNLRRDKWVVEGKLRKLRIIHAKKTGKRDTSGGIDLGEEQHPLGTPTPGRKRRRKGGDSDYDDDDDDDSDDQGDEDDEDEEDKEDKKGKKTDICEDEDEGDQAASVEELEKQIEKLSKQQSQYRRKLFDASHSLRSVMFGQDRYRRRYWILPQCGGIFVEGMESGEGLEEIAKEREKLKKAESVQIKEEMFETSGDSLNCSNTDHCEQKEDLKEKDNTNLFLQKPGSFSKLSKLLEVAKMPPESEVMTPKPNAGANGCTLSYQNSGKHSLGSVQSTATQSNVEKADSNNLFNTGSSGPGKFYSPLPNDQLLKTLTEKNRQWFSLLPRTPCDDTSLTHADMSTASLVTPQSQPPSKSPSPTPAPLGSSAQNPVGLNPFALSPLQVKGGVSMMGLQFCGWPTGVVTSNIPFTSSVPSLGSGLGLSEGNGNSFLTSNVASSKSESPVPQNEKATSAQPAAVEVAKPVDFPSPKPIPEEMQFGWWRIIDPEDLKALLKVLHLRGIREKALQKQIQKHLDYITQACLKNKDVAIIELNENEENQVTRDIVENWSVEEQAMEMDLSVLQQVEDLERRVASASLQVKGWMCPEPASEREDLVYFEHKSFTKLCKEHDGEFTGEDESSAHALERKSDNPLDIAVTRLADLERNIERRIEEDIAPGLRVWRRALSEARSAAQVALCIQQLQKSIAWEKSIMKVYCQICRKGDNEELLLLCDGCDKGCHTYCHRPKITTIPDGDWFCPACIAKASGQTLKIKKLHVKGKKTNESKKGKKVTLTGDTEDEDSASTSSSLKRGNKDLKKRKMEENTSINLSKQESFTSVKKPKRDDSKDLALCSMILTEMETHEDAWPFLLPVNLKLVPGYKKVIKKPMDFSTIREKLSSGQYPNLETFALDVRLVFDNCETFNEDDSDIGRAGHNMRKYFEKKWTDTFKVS

Compound | Potency
O=C1c2ccccc2C(=O)c2c1cccc2N1CCN(Cc2ccccc2)CC1 | 5.01 µM (active)
Cc1cccc(NC(=O)c2cccc(S(=O)(=O)N3CCCC3)c2)n1 | inactive
COc1ccc(/C=C(\C#N)C(=O)OCC(=O)N(C)C2CCS(=O)(=O)C2)cc1 (stereo not drawn) | inactive
COc1ccc(-c2nn(-c3ccccc3)cc2/C=C2/SC(=S)N(CCCC(=O)O)C2=O)c(C)c1 | 50.1 µM (active)
CCOc1cc(/C=C2\C(=N)N3N=C(C)SC3=NC2=O)ccc1OCCOc1ccccc1 | inactive
COc1ccc(N=C(C)c2sc3ccccc3c2O)cc1 | inactive
CCOc1ccccc1CNC(=O)c1cnc2c(-c3ccc(OCC)c(OCC)c3)c(C)nn2c1C | inactive
CC(=O)c1cc(-c2ccccc2)[nH]c1N1CCCC1 | inactive
COC(=O)C(NC(C)=O)(Nc1nc2c(s1)CCCC2)C(F)(F)F (stereo not drawn) | 56.2 µM (active)
O=C(Cc1ccc(S(=O)(=O)N2CCCC2)s1)NC1CCCCCC1 | 50.1 µM (active)
Cc1ccc2c(=O)c(C(=O)c3ccc(Cl)cc3)cn(CC(=O)NC3CCCCC3)c2n1 | inactive
Cc1ccccc1CNC(=O)CSc1nnc(C)c2c(C)n(-c3ccccc3)nc12 | inactive
Oc1c(C=Nc2cccc3nsnc23)ccc2ccccc12 | 50.1 µM (active)
COc1ccc(OCC(=O)Nc2cccc(C(=O)OCc3cc(=O)n4nc(C)sc4n3)c2)cc1 | inactive
CCc1ccc(-n2nc(C)c3c(C)cc(=O)n(CC(=O)Nc4ccc(F)cc4C)c32)cc1 | inactive
NS(=O)(=O)c1ccc(CNC(=O)c2cnccn2)cc1 | inactive
O=C(Nc1cccnc1)c1cc2cc(Br)ccc2oc1=O | 79.4 µM (active)
CCc1nnc(NC(=O)c2cc(S(=O)(=O)N3CCCCC3)ccc2C)s1 | inactive
Cc1ncc(CO)c(/C=N/NC(=O)c2cccc(S(=O)(=O)N3CCCC3)c2)c1O | 28.2 µM (active)
CN(C)c1ccc(N/C=C/C(=O)C(F)(F)F)cc1 | 28.2 µM (active)
COc1ccc(NC(=O)CCCN2C(=O)CCn3nc(-c4cn(C)c5ccccc45)cc32)cc1OC | inactive
CCOc1ccc(NC(=O)C(CC(C)C)N2Cc3ccccc3C2=O)cc1 (stereo not drawn) | inactive
Cc1ccccc1CS(=O)(=O)CC1Nc2ccc(C(=O)NCc3ccc(Cl)cc3)cc2NC1=O (stereo not drawn) | inactive
Cc1ccn2c(=O)nc(SCC(=O)NCc3ccc(F)cc3)nc2c1 | inactive
CC1CN(CCOc2ccccc2[N+](=O)[O-])CC(C)O1 (stereo not drawn) | 25.1 µM (active)
CCOC(=O)N1CCc2c(sc3c2C(=O)NC(c2ccccc2F)N3)C1 (stereo not drawn) | inactive

Compound | Potency
COc1ccc(C2=CC(c3ccccc3Cl)n3nc(-c4ccc(Cl)cc4)nc3N2)cc1 (stereo not drawn) | inactive
COC(=O)c1cccc(Cn2nnc3sc4c(c3c2=O)CCC(C(C)(C)C)C4)c1 (stereo not drawn) | inactive
O=C1Cc2cc(S(=O)(=O)Nc3ccc(OC(F)(F)F)cc3)cc3c2N1CCC3 | inactive
CN(C)CCOCCOc1ccc(Cl)c2ccccc12 | 50.1 µM (active)
CCN1CCc2nc3sc(C(=O)Nc4ccccc4OC(F)(F)F)c(N)c3cc2C1 | inactive
N#Cc1ccsc1NC(=O)CN1CCN(S(=O)(=O)c2cc(Cl)ccc2Cl)CC1 | inactive
COc1ccc(CCNc2nc(-c3ccc(Cl)cc3)cc(C(F)(F)F)n2)cc1OC | inactive
COCCNC(=S)N/N=C/c1c(C)[nH]c2ccccc12 | inactive
CCc1cc2c(cc3c(=O)n(CC(=O)NCc4cccc(Cl)c4)nc(CC)n32)s1 | inactive
CCOc1ccc(C2C(=O)N(C3CCCCC3)CC(=O)N2CCC2=CCCCC2)cc1OC (stereo not drawn) | inactive
CCc1ccc(CNCc2c(C(=O)O)n(Cc3ccc(F)cc3Cl)c3cc(OC)ccc23)cc1 | inactive
Cc1ccc(CCNC(=O)c2ccc(CNS(=O)(=O)c3ccc(C)cc3)cc2)cc1 | inactive
O=C(CCC1N=C2c3ccccc3N=C(SCc3ccccc3F)N2C1=O)NCCc1ccccc1 (stereo not drawn) | inactive
CCC(CC)C(=O)N1CCN(c2cccc(C)c2C)CC1 | inactive
O=C(CCc1ccccc1)NCc1ccc2c(c1)CCN2C(=O)c1ccccc1 | inactive
COc1cccc(/C=C2/SC(=S)N(CC(=O)NC3C=CS(=O)(=O)C3)C2=O)c1 (stereo not drawn) | inactive
O=C(NCCCn1ccnc1)c1cc(Br)c(Br)s1 | inactive
C#CCOCCOCCOCCNc1nc(N2CCN(C(=O)CCCCCCCCCCNC(=O)[C@H]([C@@H](C)CC)n3cc(CCCCN=C(N)N)nn3)CC2)nc(N2CCN(C(=O)CCCCCCCCCCNC(=O)[C@H](CO)n3cc(CCCSC)nn3)CC2)n1 | 50.1 µM (active)
Cc1ccc(NC(=O)Nc2sc3nc4n(c(=O)c3c2C)CCC(C)CC4)c(Cl)c1 (stereo not drawn) | inactive
Cc1cccc(N2CCN(C3=C(c4ccccc4)C(=O)c4ccccc43)CC2)c1C | 2.24 µM (active)
Cc1cccc(NC(=O)N2CCC(CN3CCc4ccccc4C3)CC2)c1C | inactive
CC(C)c1ccc(Nc2nnc(SCC(=O)c3nnc(-c4ccccc4)o3)s2)cc1 | 35.5 µM (active)
O=C(O)CCC(=O)N(Cc1ccccc1)Cc1ccccc1 | inactive
Cc1ccc(Cl)cc1NC(=O)COC(=O)CC(C)(C)C | inactive
CC(=O)c1ccc(NC(c2ccc(F)cc2)c2nnc(-c3ccccc3)o2)cc1 (stereo not drawn) | inactive
O=C(NCc1ccccc1Cl)C1CCN(S(=O)(=O)c2cccc3nonc23)CC1 | inactive

Compound | Potency
O=C(O)c1ccc(/C=N/NC(=O)c2ccc(Br)cc2)cc1 | inactive
COc1ccc(C(=O)NCCCN2CCOCC2)cc1Br | inactive
CC(=O)c1sc(N2C(=O)c3oc4ccccc4c(=O)c3C2c2ccc(C)cc2)nc1C (stereo not drawn) | inactive
COc1ccccc1N(CC(=O)N/N=C(\C)c1ccccc1O)S(=O)(=O)c1ccc(C)cc1 | 50.1 µM (active)
O=C(C1CCC1)N1CCN(c2ccccc2)CC1 | inactive
O=[N+]([O-])c1cccc(/C=N/Nc2ncc(Br)cn2)c1 | inactive
Nc1cc(N)nc(SCc2ccc(Cl)cc2)n1 | inactive
CC1CCCCN1S(=O)(=O)c1ccc(F)c(C(=O)Nc2ccccc2C(F)(F)F)c1 (stereo not drawn) | inactive
CN(C)CCOc1cccc(Br)c1 | 44.7 µM (active)
Oc1c(C(c2ccccc2Cl)N2CCOCC2)sc2nc(-c3ccco3)nn12 (stereo not drawn) | inactive
O=C(CC(c1cccs1)N1Cc2ccccc2C1=O)Nc1ccc(F)c(F)c1 (stereo not drawn) | inactive
CCc1ccccc1NC(=O)N1CCN(C(=O)c2nsc3ccccc23)CC1 | inactive
Cc1oc(-c2ccccc2F)nc1CN1CCC(C(=O)NCCc2ccc(Cl)cc2)CC1 | inactive
COc1ccc(N2CCN(c3ccc([N+](=O)[O-])nc3)CC2)cc1 | inactive
OC(COCc1ccco1)CN1CCN(c2ccccc2)CC1 (stereo not drawn) | 89.1 µM (active)
COc1ccc(C(=O)NCC(c2ccc(N(C)C)cc2)N2CCc3ccccc32)c(OC)c1 (stereo not drawn) | inactive
Cc1ccc(Cn2c(C)c3cnn(CC(=O)NCc4ccccc4)c(=O)c3c2C)cc1 | inactive
COc1ccc(N2CCC(CNC(=S)Nc3c(C)cccc3C)C2)cc1 (stereo not drawn) | 39.8 µM (active)
CCOc1cccc(-c2nn3c(-c4ccccn4)nnc3s2)c1 | 50.1 µM (active)
COc1ccc(Cc2nnc(NC(=O)Cc3cccs3)s2)cc1 | 44.7 µM (active)
O=C(NCCCn1ccnc1)c1cc2c(s1)CCCC2 | 56.2 µM (active)
CCCCc1nn2c(=O)cc(COC(=O)c3ccccc3NC(=O)C(C)(C)C)nc2s1 | inactive
CCOC(=O)c1ccc(NC(=O)C2CC(=O)N(c3ccc(C(C)C)cc3)C2)cc1 (stereo not drawn) | inactive
CCc1ccccc1NS(=O)(=O)c1ccc2nc(-c3ccccc3)[nH]c2c1 | inactive
Cc1nc2ccn(Cc3cccs3)c(=O)c2cc1C(=O)NCc1ccc(Cl)cc1 | inactive
COC(=O)c1cnn(-c2ccc(C(=O)Nc3ccc(OC(F)(F)F)cc3)cc2)c1N | inactive

Compound | Potency
CCc1ccc(NC(=O)CN2C(=O)C(c3ccccc3)=NC23CCCCCC3)cc1 | inactive
CC(=O)Nc1ccc2nc(SCCOc3cc(C)cc(C)c3)sc2c1 | inactive
Cc1cccc(N2CCN(C(c3ccccc3)c3nnnn3CC3CCCO3)CC2)c1C (stereo not drawn) | inactive
Cc1cn(C)c(CC(=O)NCc2ccccc2)c1C(=O)O | inactive
COc1ccc(NC(=O)CCNS(=O)(=O)c2ccc3c(c2)CCCC(=O)N3)cc1Cl | inactive
CN(CC#CCC(c1ccccc1)c1ccccc1)C(C)(C)C | inactive
Cc1ccc(NC(=O)c2ccc(CN3CC(=O)N4CCCCC4C3=O)cc2)c(Cl)c1 (stereo not drawn) | inactive
CC(=O)Nc1ccc(S(=O)(=O)Oc2ccc(/C=N/N=C3/NC(=O)C(CC(=O)O)S3)cc2)cc1 (stereo not drawn) | 50.1 µM (active)
COc1ccc(NC(=O)c2ccc3oc(=O)c(S(=O)(=O)c4ccc(F)cc4)cc3c2)c(OC)c1 | inactive
S=c1[nH]nc(COc2ccccc2)n1-c1ccccc1 | inactive
O=C(Nc1ccc(C(=O)O)c(O)c1)c1ccccc1 | inactive
COc1ccccc1N1CCN(c2ccc([N+](=O)[O-])nc2)CC1 | inactive
Cc1cccc(NC(=O)c2nc(S(=O)(=O)Cc3ccccc3)ncc2Cl)c1 | inactive
CCOC(=O)c1c(NC(=O)CSc2nccc(=O)[nH]2)sc(C)c1C | inactive
COc1ccc(N2CCN(C(=O)C3CCCN(C(=O)c4cc5sccc5n4C)C3)CC2)cc1 (stereo not drawn) | 39.8 µM (active)
COc1ccc(C(=O)/C=C/c2ccc(-c3ccccc3)cc2)cc1CSCC(=O)O | inactive
COc1ccc(OC)c(-c2nc(C(N)=O)c3c(n2)n(-c2ccc4c(c2)OCO4)c(=O)n3C)c1 | inactive
COc1ccc(CNC(=O)c2ccc3c(O)c(S(=O)(=O)c4ccccc4)c(=O)[nH]c3c2)cc1 | inactive
COc1ccccc1CNC(=O)C(Cc1ccccc1)NS(=O)(=O)c1ccc2c(c1)oc(=O)n2C (stereo not drawn) | inactive
Cc1ccccc1OCCSc1nc2ccc(NC(=O)c3ccco3)cc2s1 | inactive
CN(C)S(=O)(=O)N1CCN(c2ccc([N+](=O)[O-])cc2)CC1 | inactive
O=C(NCCCN1CCOCC1)c1cc2c(s1)CCC2 | inactive
Cc1[nH]n(C)c(=O)c1N=Nc1ccc(S(C)(=O)=O)cc1 | inactive
CCOc1ccc(N2CC(C)Cn3c2nc2c3c(=O)n(Cc3c(F)cccc3Cl)c(=O)n2C)cc1 (stereo not drawn) | inactive
Oc1ccccc1-c1nc(/C=C/c2ccc(F)cc2)no1 | inactive
